# Substitutions are numbered along the chain they refer to.
# Key:
# Test in all cases: PBM; 200 nM protein, PBS
# Details in all cases: dsDNA, one strand shown
# NKX2-4 [1] = target: T1, NKX2-4 (Homo sapiens, UniProt Q9H2Z4 175-261, P217L)
# T1 sequence: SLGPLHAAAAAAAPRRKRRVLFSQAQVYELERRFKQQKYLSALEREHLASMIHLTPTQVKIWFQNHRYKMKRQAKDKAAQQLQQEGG
# NKX2-4 [2] = target: T2, NKX2-4 (Homo sapiens, UniProt Q9H2Z4 175-261, T231S)
# T2 sequence: T1 sequence with L43P, T57S
# NKX2-4 [3] = target: T3, NKX2-4 (Homo sapiens, UniProt Q9H2Z4 175-261)
# T3 sequence: T1 sequence with L43P
# NKX2-4 [4] = target: T4, NKX2-4 (Homo sapiens, UniProt Q9H2Z4 175-261, R246Q)
# T4 sequence: T1 sequence with L43P, R72Q
# NKX2-6 = target: T5, NKX2-6 (Homo sapiens, UniProt A6NCS4 118-204, F151L)
# T5 sequence: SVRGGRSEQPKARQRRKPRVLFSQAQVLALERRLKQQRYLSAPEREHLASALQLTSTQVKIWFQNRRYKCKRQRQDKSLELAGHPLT
# VAX1 [5] = target: VAX1 (Homo sapiens, UniProt Q5SQQ9 86-172)
# VAX1 [6] = target: VAX1 (Homo sapiens, UniProt Q5SQQ9 86-172, T142I)
# VAX1 [7] = target: VAX1 (Homo sapiens, UniProt Q5SQQ9 86-172, K157R)
# ALX1 = ALX1 (Homo sapiens, UniProt Q15699 118-204)
# NKX3-2 [8] = target: NKX3-2 (Homo sapiens, UniProt P78367 192-278, P234S)
# NKX3-2 [9] = target: NKX3-2 (Homo sapiens, UniProt P78367 192-278)
# VENTX = target: T6, VENTX (Homo sapiens, UniProt O95231 78-163, R121Q)
# T6 sequence: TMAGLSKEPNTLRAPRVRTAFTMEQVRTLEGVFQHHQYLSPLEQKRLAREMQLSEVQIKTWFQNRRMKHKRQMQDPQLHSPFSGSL
# PROP1 [10] = target: PROP1 (Homo sapiens, UniProt O75360 56-141)
# PROP1 [11] = target: PROP1 (Homo sapiens, UniProt O75360 56-141, R99H)
# PROP1 [12] = target: PROP1 (Homo sapiens, UniProt O75360 56-141, F88S)
# Sequence of PROP1 (Homo sapiens, UniProt O75360 56-141, F88S) (O75360 56-141 F88S): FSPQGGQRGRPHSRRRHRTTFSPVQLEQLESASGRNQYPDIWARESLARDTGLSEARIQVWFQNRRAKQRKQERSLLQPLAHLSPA
# Sequence of NKX3-2 (Homo sapiens, UniProt P78367 192-278, P234S) (P78367 192-278 P234S): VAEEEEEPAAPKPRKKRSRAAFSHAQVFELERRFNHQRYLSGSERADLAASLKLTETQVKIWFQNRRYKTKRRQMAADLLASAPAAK
# Sequence of PROP1 (Homo sapiens, UniProt O75360 56-141) (O75360 56-141): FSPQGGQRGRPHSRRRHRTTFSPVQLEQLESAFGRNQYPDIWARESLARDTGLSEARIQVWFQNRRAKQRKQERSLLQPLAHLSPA
# Sequence of VAX1 (Homo sapiens, UniProt Q5SQQ9 86-172, K157R) (Q5SQQ9 86-172 K157R): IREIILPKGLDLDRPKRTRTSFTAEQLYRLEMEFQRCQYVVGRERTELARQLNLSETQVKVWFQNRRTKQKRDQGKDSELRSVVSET
# Sequence of VAX1 (Homo sapiens, UniProt Q5SQQ9 86-172) (Q5SQQ9 86-172): as the sequence (Q5SQQ9 86-172 K157R) above, with R72K counted along it
# Sequence of PROP1 (Homo sapiens, UniProt O75360 56-141, R99H) (O75360 56-141 R99H): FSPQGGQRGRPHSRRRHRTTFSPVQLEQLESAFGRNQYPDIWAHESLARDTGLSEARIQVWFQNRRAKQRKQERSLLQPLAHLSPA
# Sequence of VAX1 (Homo sapiens, UniProt Q5SQQ9 86-172, T142I) (Q5SQQ9 86-172 T142I): as the sequence (Q5SQQ9 86-172 K157R) above, with T57I, R72K counted along it
# Sequence of NKX3-2 (Homo sapiens, UniProt P78367 192-278) (P78367 192-278): as the sequence (P78367 192-278 P234S) above, with S43P counted along it
# Sequence of ALX1 (Q15699 118-204): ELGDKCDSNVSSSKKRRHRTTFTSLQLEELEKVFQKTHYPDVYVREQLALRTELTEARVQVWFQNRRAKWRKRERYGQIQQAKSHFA
sequence,measurement,setting,value
CACTTCAC,binding signal,NKX2-4 [1],"12.5 upbm affinity estimate (log intensity, higher = more binding, comparable within an allelic series)"
same,binding signal,NKX2-4 [2],"12.8 upbm affinity estimate (log intensity, higher = more binding, comparable within an allelic series)"
same,binding signal,NKX2-4 [3],"12.3 upbm affinity estimate (log intensity, higher = more binding, comparable within an allelic series)"
same,binding signal,NKX2-4 [4],"12.9 upbm affinity estimate (log intensity, higher = more binding, comparable within an allelic series)"
same,binding signal,NKX2-6,"10.7 upbm affinity estimate (log intensity, higher = more binding, comparable within an allelic series)"
CCCGGCAG,binding signal,NKX2-4 [1],"9.62 upbm affinity estimate (log intensity, higher = more binding, comparable within an allelic series)"
same,binding signal,NKX2-4 [2],"9.52 upbm affinity estimate (log intensity, higher = more binding, comparable within an allelic series)"
same,binding signal,NKX2-4 [3],"9.63 upbm affinity estimate (log intensity, higher = more binding, comparable within an allelic series)"
same,binding signal,NKX2-4 [4],"9.61 upbm affinity estimate (log intensity, higher = more binding, comparable within an allelic series)"
same,binding signal,VAX1 [5],"7.23 upbm affinity estimate (log intensity, higher = more binding, comparable within an allelic series)"
same,binding signal,VAX1 [6],"7.18 upbm affinity estimate (log intensity, higher = more binding, comparable within an allelic series)"
same,binding signal,VAX1 [7],"7.28 upbm affinity estimate (log intensity, higher = more binding, comparable within an allelic series)"
CAGTGCGC,binding signal,NKX2-4 [1],"9.85 upbm affinity estimate (log intensity, higher = more binding, comparable within an allelic series)"
same,binding signal,NKX2-4 [2],"9.8 upbm affinity estimate (log intensity, higher = more binding, comparable within an allelic series)"
same,binding signal,NKX2-4 [3],"9.86 upbm affinity estimate (log intensity, higher = more binding, comparable within an allelic series)"
same,binding signal,NKX2-4 [4],"9.79 upbm affinity estimate (log intensity, higher = more binding, comparable within an allelic series)"
ATTTAGTG,binding signal,NKX2-4 [1],"11.4 upbm affinity estimate (log intensity, higher = more binding, comparable within an allelic series)"
same,binding signal,NKX2-4 [2],"11.6 upbm affinity estimate (log intensity, higher = more binding, comparable within an allelic series)"
same,binding signal,NKX2-4 [3],"11.4 upbm affinity estimate (log intensity, higher = more binding, comparable within an allelic series)"
same,binding signal,NKX2-4 [4],"11.5 upbm affinity estimate (log intensity, higher = more binding, comparable within an allelic series)"
ACTATAAG,binding signal,NKX2-4 [1],"11.5 upbm affinity estimate (log intensity, higher = more binding, comparable within an allelic series)"
same,binding signal,NKX2-4 [3],"11.4 upbm affinity estimate (log intensity, higher = more binding, comparable within an allelic series)"
same,binding signal,NKX2-4 [4],"11.8 upbm affinity estimate (log intensity, higher = more binding, comparable within an allelic series)"
ACTCTTAA,binding signal,NKX2-4 [1],"12.4 upbm affinity estimate (log intensity, higher = more binding, comparable within an allelic series)"
same,binding signal,ALX1,"8.51 upbm affinity estimate (log intensity, higher = more binding, comparable within an allelic series)"
ACCACTCA,binding signal,NKX2-4 [1],"12.4 upbm affinity estimate (log intensity, higher = more binding, comparable within an allelic series)"
same,binding signal,NKX2-4 [2],"12.8 upbm affinity estimate (log intensity, higher = more binding, comparable within an allelic series)"
same,binding signal,NKX2-4 [3],"12.3 upbm affinity estimate (log intensity, higher = more binding, comparable within an allelic series)"
same,binding signal,NKX2-4 [4],"12.8 upbm affinity estimate (log intensity, higher = more binding, comparable within an allelic series)"
same,binding signal,NKX3-2 [8],"12.5 upbm affinity estimate (log intensity, higher = more binding, comparable within an allelic series)"
same,binding signal,NKX3-2 [9],"12.6 upbm affinity estimate (log intensity, higher = more binding, comparable within an allelic series)"
CGGCTGTA,binding signal,NKX2-4 [1],"9.81 upbm affinity estimate (log intensity, higher = more binding, comparable within an allelic series)"
same,binding signal,NKX2-4 [2],"9.8 upbm affinity estimate (log intensity, higher = more binding, comparable within an allelic series)"
same,binding signal,NKX2-4 [3],"9.77 upbm affinity estimate (log intensity, higher = more binding, comparable within an allelic series)"
same,binding signal,NKX2-4 [4],"9.94 upbm affinity estimate (log intensity, higher = more binding, comparable within an allelic series)"
CTGAAAAG,binding signal,NKX2-4 [1],"11 upbm affinity estimate (log intensity, higher = more binding, comparable within an allelic series)"
same,binding signal,NKX2-4 [3],"10.8 upbm affinity estimate (log intensity, higher = more binding, comparable within an allelic series)"
same,binding signal,NKX2-4 [4],"11.1 upbm affinity estimate (log intensity, higher = more binding, comparable within an allelic series)"
CACCCGTA,binding signal,NKX2-4 [1],"9.75 upbm affinity estimate (log intensity, higher = more binding, comparable within an allelic series)"
same,binding signal,NKX2-4 [2],"9.83 upbm affinity estimate (log intensity, higher = more binding, comparable within an allelic series)"
same,binding signal,NKX2-4 [3],"9.77 upbm affinity estimate (log intensity, higher = more binding, comparable within an allelic series)"
same,binding signal,NKX2-4 [4],"9.74 upbm affinity estimate (log intensity, higher = more binding, comparable within an allelic series)"
CACGGCTA,binding signal,NKX2-4 [1],"9.31 upbm affinity estimate (log intensity, higher = more binding, comparable within an allelic series)"
same,binding signal,NKX2-4 [2],"9.28 upbm affinity estimate (log intensity, higher = more binding, comparable within an allelic series)"
same,binding signal,NKX2-4 [3],"9.21 upbm affinity estimate (log intensity, higher = more binding, comparable within an allelic series)"
same,binding signal,NKX2-4 [4],"9.29 upbm affinity estimate (log intensity, higher = more binding, comparable within an allelic series)"
GTGAAGGA,binding signal,NKX2-4 [1],"11.6 upbm affinity estimate (log intensity, higher = more binding, comparable within an allelic series)"
same,binding signal,NKX2-4 [2],"12 upbm affinity estimate (log intensity, higher = more binding, comparable within an allelic series)"
same,binding signal,NKX2-4 [3],"11.5 upbm affinity estimate (log intensity, higher = more binding, comparable within an allelic series)"
same,binding signal,NKX2-4 [4],"11.6 upbm affinity estimate (log intensity, higher = more binding, comparable within an allelic series)"
TAATGTGA,binding signal,VENTX,"10.5 upbm affinity estimate (log intensity, higher = more binding, comparable within an allelic series)"
CAAACCCG,binding signal,NKX2-4 [1],"9.56 upbm affinity estimate (log intensity, higher = more binding, comparable within an allelic series)"
same,binding signal,NKX2-4 [2],"9.55 upbm affinity estimate (log intensity, higher = more binding, comparable within an allelic series)"
same,binding signal,NKX2-4 [3],"9.55 upbm affinity estimate (log intensity, higher = more binding, comparable within an allelic series)"
same,binding signal,NKX2-4 [4],"9.6 upbm affinity estimate (log intensity, higher = more binding, comparable within an allelic series)"
AGAGTGAG,binding signal,NKX2-4 [1],"11.5 upbm affinity estimate (log intensity, higher = more binding, comparable within an allelic series)"
same,binding signal,NKX2-4 [2],"11.6 upbm affinity estimate (log intensity, higher = more binding, comparable within an allelic series)"
same,binding signal,NKX2-4 [3],"11.4 upbm affinity estimate (log intensity, higher = more binding, comparable within an allelic series)"
same,binding signal,NKX2-4 [4],"11.6 upbm affinity estimate (log intensity, higher = more binding, comparable within an allelic series)"
ATCCACTC,binding signal,NKX2-4 [1],"12.4 upbm affinity estimate (log intensity, higher = more binding, comparable within an allelic series)"
same,binding signal,NKX3-2 [8],"12.5 upbm affinity estimate (log intensity, higher = more binding, comparable within an allelic series)"
CCCGGTGC,binding signal,NKX2-4 [1],"9.16 upbm affinity estimate (log intensity, higher = more binding, comparable within an allelic series)"
same,binding signal,NKX2-4 [2],"9.15 upbm affinity estimate (log intensity, higher = more binding, comparable within an allelic series)"
same,binding signal,NKX2-4 [3],"9.25 upbm affinity estimate (log intensity, higher = more binding, comparable within an allelic series)"
same,binding signal,NKX2-4 [4],"9.25 upbm affinity estimate (log intensity, higher = more binding, comparable within an allelic series)"
same,binding signal,PROP1 [10],"6.92 upbm affinity estimate (log intensity, higher = more binding, comparable within an allelic series)"
same,binding signal,PROP1 [11],"6.73 upbm affinity estimate (log intensity, higher = more binding, comparable within an allelic series)"
same,binding signal,PROP1 [12],"6.51 upbm affinity estimate (log intensity, higher = more binding, comparable within an allelic series)"
